Test results taken from PubChem BioAssay (NCATS).
A number with no mark means an inactive call. Inconclusive results are not listed. Activity calls are given as the source filed them. Unless noted, the call rests on the fitted dose curve; in most records, active means well fitted curve in either direction with a large enough effect (not every such curve was filed as active); inconclusive means small, poorly fitted or top-dose-only effect, or another doubt; inactive means flat fitted curve, though single readings scatter.

Columns and labels:
[1] = biological target: Lysosomal acid glucosylceramidase (Homo sapiens) (UniProt P04062); experiment: Glucocerebrosidase-p2 (AID 348; in the data active means potency below about 10 µM; further: potency means the concentration at half of the fitted maximal effect); conditions: purified GBA, blue fluorogenic substrate, 40 min
Lysosomal acid glucosylceramidase (Homo sapiens), sequence (P04062 whole entry, looked up): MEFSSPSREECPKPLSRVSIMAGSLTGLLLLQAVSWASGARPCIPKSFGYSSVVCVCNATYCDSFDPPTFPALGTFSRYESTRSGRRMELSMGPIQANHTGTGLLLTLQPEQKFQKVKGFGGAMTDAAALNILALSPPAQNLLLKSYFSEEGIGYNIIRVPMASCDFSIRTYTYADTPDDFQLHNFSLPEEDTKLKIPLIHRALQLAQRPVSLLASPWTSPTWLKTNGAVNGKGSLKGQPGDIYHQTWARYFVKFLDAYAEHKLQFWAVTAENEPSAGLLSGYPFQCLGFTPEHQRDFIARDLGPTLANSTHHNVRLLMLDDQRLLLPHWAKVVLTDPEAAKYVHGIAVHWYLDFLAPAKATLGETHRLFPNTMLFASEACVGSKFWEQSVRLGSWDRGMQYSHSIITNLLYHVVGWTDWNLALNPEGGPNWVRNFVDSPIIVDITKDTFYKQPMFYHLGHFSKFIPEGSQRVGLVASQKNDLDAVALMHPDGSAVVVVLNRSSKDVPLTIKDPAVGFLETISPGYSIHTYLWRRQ
How it was run: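 Normal human glucocerebrosidase (0.2 nM) with blue fluorogenic substrate (80 uM final) in citrate/phosphate pH 5.9 with 10mM sodium taurocholate, 0.01% tween-20; 40 min RT, NaOH/glycine stop; fluorescence Ex 365/Em 440; AC50 from a titration from 0.6 nM upwards.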

[2] = AP1 Signaling Pathway (AID 357); conditions: ME-180 AP-1-bla reporter, EGF-induced, beta-lactamase ratio, 5 h; at 7.69 µM (top of the series) unless noted;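 further: ME-180 reporter cells stimulated with EGF at its EC50 level; on the % scale 0 is the no-effect control and ±100 the full control effect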
How it was run: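 Beta-lactamase reporter under AP-1 response element, ME-180 background. Stimulus: EC50 EGF. Compound exposure 5 h, 37 °C. Detection: CCF4, 2.5 h RT, 460/530 nm. Values: AC50 from titration.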

[3] = biological target: Cytochrome P450 1A2 (Homo sapiens) (UniProt P05177); experiment: p450-cyp1a2 (AID 410; calls by dose curve; further: potency means the concentration at half of the fitted maximal effect;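 on activity change, negative = inhibition: -100% = full effect of reference inhibitor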); conditions: recombinant CYP1A2, luciferin-ME demethylation, luminescence; series mostly up to 11.4 µM
Cytochrome P450 1A2 (Homo sapiens), sequence (P05177 whole entry, looked up): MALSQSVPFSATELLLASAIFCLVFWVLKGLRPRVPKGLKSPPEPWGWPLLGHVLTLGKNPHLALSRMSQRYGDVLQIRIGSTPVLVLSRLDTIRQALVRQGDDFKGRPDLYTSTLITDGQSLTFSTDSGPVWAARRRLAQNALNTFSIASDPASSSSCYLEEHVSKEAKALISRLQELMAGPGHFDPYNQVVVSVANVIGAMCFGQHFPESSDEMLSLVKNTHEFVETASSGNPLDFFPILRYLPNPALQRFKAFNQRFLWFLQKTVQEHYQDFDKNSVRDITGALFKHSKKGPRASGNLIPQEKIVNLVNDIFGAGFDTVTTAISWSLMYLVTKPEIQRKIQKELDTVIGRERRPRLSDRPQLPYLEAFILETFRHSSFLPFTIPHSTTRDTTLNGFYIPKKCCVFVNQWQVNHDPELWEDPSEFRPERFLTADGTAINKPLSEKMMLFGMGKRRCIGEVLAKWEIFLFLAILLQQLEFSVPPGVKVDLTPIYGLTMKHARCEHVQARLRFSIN
How it was run: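 20nM CYP1A2, 100uM Luciferin-ME (=Km), 100mM KPO4; cpd 10 min RT; +NADPH regen, 60 min RT; stop/detect 20 min; luminescence. Normalized to furafylline 57 uM = full inhibition.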

[4] = NFAT Signaling Pathway (AID 444); conditions: Jurkat NFAT-bla M1, carbachol, beta-lactamase ratio, 5 h; at 7.69 µM (top of the series) unless noted;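 further: carbachol stimulus at about its EC50 of 1 µM final; on the % scale 0 is the no-effect control and ±100 the full control effect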
How it was run: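 Jurkat cells with NFAT-driven β-lactamase reporter and co-expressed M1 receptor, stimulated with carbachol (final 1 uM, ~EC50), compound titration, 5 h at 37 °C. CCF4 loaded 1 h at RT; 460/530 nm ratio gave %activity and AC50.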

[5] = Stat Signaling Pathway (AID 446); conditions: ME-180 (cervical carcinoma) SIE beta-lactamase reporter, IL-6 stimulated, 5 h; at 7.69 µM (top of the series) unless noted;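 further: ME-180 cervical cancer cells given 40 pM IL-6 alongside compound; SIE-controlled beta-lactamase reporter measured as 460/530 nm FRET emission ratio; on the % scale 0 is the no-effect control and ±100 the full control effect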
How it was run: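 Normalization used AC90 stimulation (300 pM IL-6) and AC90 inhibition (125 nM pan-JAK inhibitor at 40 pM IL-6). The underlying signal is SIE-driven beta-lactamase in ME-180 cells after 5 h IL-6 exposure with compound.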

[6] = biological target: Glucocorticoid receptor (Homo sapiens) (UniProt P04150); experiment: GR-GFP Redistribution (AID 450;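 active means compounds whose dose series gives a full or clear partial fitted curve of increased nuclear translocation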; further: potency means the concentration at half of the fitted maximal effect); conditions: U2OS GR-GFP nuclear translocation, laser cytometry, 2 h
Glucocorticoid receptor (Homo sapiens), sequence (P04150 whole entry, looked up, the tested form may be a part): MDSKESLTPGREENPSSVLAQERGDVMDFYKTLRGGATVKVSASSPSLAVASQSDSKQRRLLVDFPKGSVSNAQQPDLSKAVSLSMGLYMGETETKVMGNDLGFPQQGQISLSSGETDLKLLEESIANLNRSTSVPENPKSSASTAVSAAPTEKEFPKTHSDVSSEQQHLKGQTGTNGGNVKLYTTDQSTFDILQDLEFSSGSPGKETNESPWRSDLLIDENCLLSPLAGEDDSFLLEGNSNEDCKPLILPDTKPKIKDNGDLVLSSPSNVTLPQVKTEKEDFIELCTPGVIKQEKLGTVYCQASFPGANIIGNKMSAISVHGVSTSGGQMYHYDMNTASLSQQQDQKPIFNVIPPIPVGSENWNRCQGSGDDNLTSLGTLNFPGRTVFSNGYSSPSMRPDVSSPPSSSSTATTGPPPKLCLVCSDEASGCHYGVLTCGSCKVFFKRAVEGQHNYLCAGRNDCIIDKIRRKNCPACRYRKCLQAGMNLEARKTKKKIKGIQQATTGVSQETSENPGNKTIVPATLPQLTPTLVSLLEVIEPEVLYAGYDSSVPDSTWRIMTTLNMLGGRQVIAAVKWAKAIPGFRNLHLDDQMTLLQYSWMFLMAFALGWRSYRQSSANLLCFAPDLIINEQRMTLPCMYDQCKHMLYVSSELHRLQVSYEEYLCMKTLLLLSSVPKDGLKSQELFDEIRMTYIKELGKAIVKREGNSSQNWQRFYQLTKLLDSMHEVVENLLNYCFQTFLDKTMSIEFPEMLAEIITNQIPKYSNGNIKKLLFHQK

[7] = biological target: Glucocorticoid receptor (Homo sapiens) (UniProt P04150); experiment: GR-EFC Redistribution (AID 451; calls by dose curve; further: potency means the concentration at half of the fitted maximal effect); conditions: CHO-K1 GR-EFC translocation, beta-gal luminescence, 2 h
How it was run: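 CHO-K1 cells expressing nuclear EA and GR-ED fragments of b-gal; compounds titrated up to 46 uM final, 2 h at 37 C. GR nuclear translocation read as complemented b-gal luminescence after 1 h RT detection.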

[8] = biological target: Mitogen-activated protein kinase 10 (Mus musculus) (UniProt Q61831); experiment: JNK3 AlphaScreen Assay (AID 530); conditions: JNK3 lysate, c-Jun phosphorylation; series mostly up to 11.4 µM;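 further: kinase came from lysate of stimulated human HepG2 cells; signal reports phosphorylation of biotinylated GST-cJun 1-79 at Ser73 with 10 µM ATP; on the % scale 0 is the no-effect control and ±100 the full control effect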
How it was run: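 HepG2 lysate (IL-1b/TNFa pre-activated) + biotin-GST-cJun 1-79 + anti-pSer73 cJun; cpd titration, 15 min RT; ATP 10 uM start; Tris pH 7.6, MgCl2, DTT, vanadate; beads in EDTA buffer; AlphaScreen.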

[9] = biological target: 3',5'-cyclic-AMP phosphodiesterase 4B (Homo sapiens) (UniProt Q07343); experiment: qHTS Assay for Inhibitors of PDE-IV (AID 607; active means well fitted activation curve with a large enough effect in the main read-out, with a control signal flat, not every such curve was filed as active; further: % of control where 0% means no effect); conditions: HEK293 ACTOne CNG channel cells, membrane potential fluorescence; series mostly up to 22.9 µM
3',5'-cyclic-AMP phosphodiesterase 4B (Homo sapiens), sequence (Q07343 whole entry, looked up): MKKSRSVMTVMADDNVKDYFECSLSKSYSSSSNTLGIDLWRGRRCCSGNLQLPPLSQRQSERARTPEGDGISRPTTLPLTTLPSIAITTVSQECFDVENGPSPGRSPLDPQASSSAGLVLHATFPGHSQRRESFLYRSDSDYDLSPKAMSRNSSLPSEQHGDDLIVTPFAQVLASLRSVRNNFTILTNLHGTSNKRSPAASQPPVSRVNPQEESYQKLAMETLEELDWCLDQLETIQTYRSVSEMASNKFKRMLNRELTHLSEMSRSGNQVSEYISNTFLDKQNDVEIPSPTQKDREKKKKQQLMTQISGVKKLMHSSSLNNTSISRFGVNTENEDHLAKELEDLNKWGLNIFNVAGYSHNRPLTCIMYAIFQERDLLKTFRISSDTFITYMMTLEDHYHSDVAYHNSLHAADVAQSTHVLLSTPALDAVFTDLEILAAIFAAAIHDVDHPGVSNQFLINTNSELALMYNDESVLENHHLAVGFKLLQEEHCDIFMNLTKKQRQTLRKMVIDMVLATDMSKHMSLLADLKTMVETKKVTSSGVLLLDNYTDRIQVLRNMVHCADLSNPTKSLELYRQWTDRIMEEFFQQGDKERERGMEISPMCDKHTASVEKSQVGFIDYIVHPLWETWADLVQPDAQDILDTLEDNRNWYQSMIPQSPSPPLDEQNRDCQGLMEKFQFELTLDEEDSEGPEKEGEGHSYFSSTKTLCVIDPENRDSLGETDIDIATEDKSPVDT
How it was run: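 HEK293 ACTOne cells with CNG channel (1000/well), endogenous PDE4; membrane potential dye, compounds up to 22.9 uM final. Fluorescence Ex 535/Em 590; RO 20-1724 (100 uM final) as reference.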

| Structure (SMILES) | Potency [1] | activity change, negative = inhibition [2] | Potency [3] | activity change, negative = inhibition [4] | activity, negative = inhibition [5] | Potency [6] | Potency [7] | Potency [8] | Potency [9] | activity change, negative = inhibition [3] |
| --- | --- | --- | --- | --- | --- | --- | --- | --- | --- | --- |
| O=C(O)CSc1ncccc1[N+](=O)[O-] | > 11.4 µM | 6.57% | inactive | 2.05% | 1.22% | > 46 µM | > 9.22 µM | inactive | inactive |  |
| CC(=O)CC(=O)Nc1ccc2ccccc2c1 | > 11.4 µM | 6.48% | 2 µM (active) | 11.8% | 6.17% | > 46 µM | > 9.22 µM | inactive | inactive |  |
| O=C(O)c1c(-c2c3ccc(=O)cc-3oc3cc(O)ccc23)cc2ccccc2c1-c1ccccc1 | > 11.4 µM | 8.03% |  | 2.16% | 3.5% | > 46 µM | > 9.22 µM | inactive | inactive | -17.6% [at 2.29 µM] |
| O=C(O)[C@H](Cc1cc(I)c(O)c(I)c1)C1CCCCC1 | > 11.4 µM | -29.2% |  | 1.46% | -16% | > 46 µM | > 9.22 µM | inactive | inactive | -8.8% [at 2.29 µM] |
| Nc1nc(=O)c2[nH]cnc2n1O | > 11.4 µM | 10.1% | inactive | -5.74% | 7.15% | > 46 µM | > 9.22 µM | inactive | inactive |  |
| O=C1c2ccccc2C(=O)N1C[C@]1(C(=O)O)NCCS1(=O)=O | > 11.4 µM | -0.765% |  | 7.39% | -1.43% | > 46 µM | > 9.22 µM | inactive | inactive | -5.5% [at 2.29 µM] |
| O=S(=O)(C[C@H](O)C(Cl)(Cl)Cl)NNc1ccccc1 | > 11.4 µM | -0.0496% |  | 2.68% | 5.12% | > 46 µM | > 9.22 µM | inactive | inactive | 0.8% [at 2.29 µM] |
| COc1ccc2nccc(SCC(=O)O)c2c1 | > 11.4 µM | 7.58% | 3.98 µM (active) | 6.79% | -2.7% | > 46 µM | > 9.22 µM | inactive | inactive |  |
| C[C@]12CC[C@H]3c4ccc(O)cc4CC[C@@H]3[C@H]1C/C(=N/O)[C@H]2O | > 11.4 µM | -6.54% | inactive | 3.7% | 1.89% | > 46 µM | > 9.22 µM | inactive | inactive |  |
| Nc1ccc(S(=O)(=O)NCc2nccs2)cc1 | > 11.4 µM | -6.48% |  | 7.98% | -1.21% | > 46 µM | > 9.22 µM | inactive | inactive | -10.5% [at 2.29 µM] |
| Cc1cc2nc3[nH]c4c(Cl)cc(Cl)cc4c3nc2cc1C | > 11.4 µM | -14% | 0.631 µM (active) | 11.6% | -5.45% | > 46 µM | > 9.22 µM | inactive | inactive |  |
| Nc1nc2c(C(=O)NCc3cccs3)nnn2c2cccc(Cl)c12 | > 11.4 µM | 2.54% | 1 µM (active) | -1.34% | -2.31% | > 46 µM | > 9.22 µM | inactive | inactive |  |
| CC(=O)N[C@H](Cc1ccc(O)cc1)C(=O)O | > 11.4 µM | -0.588% | inactive | -3.29% | -0.609% | > 46 µM | > 9.22 µM | inactive | inactive |  |
| COc1ccc(CN[C@H](C)C(=O)O)cc1 | > 11.4 µM | -9.23% | inactive | -12% | 2.1% | > 46 µM | > 9.22 µM | inactive | inactive |  |
| O=C(O)c1nnsc1COCc1ccccc1 | > 11.4 µM | 6.35% | inactive | 6.97% | 12.4% | > 46 µM | > 9.22 µM | inactive | inactive |  |
